# Laboratory results as given in article PMC7862700, “An all-to-all approach to the identification of sequence-specific readers for epigenetic DNA modifications on cytosine”.
# Tests used:
# Experiment in all cases: DAPPL (digital affinity profiling via proximity ligation, sequencing); 10 mM Tris-HCl pH 7.5, 50 mM NaCl, 1 mM DTT, 4% glycerol, room temperature, 30 min; GST-TFs on glutathione beads, 16-mer random dsDNA library, 0.1% formaldehyde crosslink after washing; high values mean tight binding
# FEV = biological target: T1, FEV (Homo sapiens, UniProt Q99581 1-238); details: protein: recombinant; tags: N-terminal GST; dsDNA, one strand shown
# T1 sequence: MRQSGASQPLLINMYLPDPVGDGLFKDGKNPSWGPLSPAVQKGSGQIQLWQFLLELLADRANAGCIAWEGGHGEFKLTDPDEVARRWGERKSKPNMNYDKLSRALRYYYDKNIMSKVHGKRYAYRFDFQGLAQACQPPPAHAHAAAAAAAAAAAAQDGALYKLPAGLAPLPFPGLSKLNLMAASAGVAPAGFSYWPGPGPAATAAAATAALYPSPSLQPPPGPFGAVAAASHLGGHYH
# In short: (§1)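 In yeast, human transcription factors were expressed with a GST fusion, then pulled down on glutathione beads and given DNA barcodes. Pooled with a tag-only sample, they were exposed to 200 nmole of a 16-mer random double-stranded DNA library (Tris/NaCl/DTT/glycerol buffer, room temperature, 30 min), washed, crosslinked with 0.1% formaldehyde, proximity-ligated using BsaI/T4 ligase for 1 h at 37 °C, PCR-amplified and read on an Illumina NextSeq500. Each hexamer's frequency of reads for a factor, divided by the matching frequency for the tag-only sample, gives the binding signal.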
# ETV5 = ETV5 (Homo sapiens, UniProt P41161 1-510); details: protein: recombinant; tags: N-terminal GST; dsDNA, one strand shown
# Chain of ETV5 (P41161 whole entry): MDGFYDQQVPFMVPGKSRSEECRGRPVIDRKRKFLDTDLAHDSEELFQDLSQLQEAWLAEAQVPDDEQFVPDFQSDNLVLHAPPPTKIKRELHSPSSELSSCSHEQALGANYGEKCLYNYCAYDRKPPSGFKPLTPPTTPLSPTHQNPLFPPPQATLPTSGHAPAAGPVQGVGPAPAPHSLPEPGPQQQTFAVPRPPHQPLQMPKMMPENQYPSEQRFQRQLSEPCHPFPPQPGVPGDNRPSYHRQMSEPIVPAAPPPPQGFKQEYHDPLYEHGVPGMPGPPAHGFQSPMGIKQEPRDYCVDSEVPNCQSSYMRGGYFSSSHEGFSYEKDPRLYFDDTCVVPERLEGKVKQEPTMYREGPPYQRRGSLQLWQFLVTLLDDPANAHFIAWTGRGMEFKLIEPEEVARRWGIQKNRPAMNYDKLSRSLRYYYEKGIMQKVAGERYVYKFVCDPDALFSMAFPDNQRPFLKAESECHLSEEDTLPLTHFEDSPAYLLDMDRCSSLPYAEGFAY
# In short: as §1
# HSF1 = HSF1 (Homo sapiens, UniProt Q00613 1-529); details: protein: recombinant; tags: N-terminal GST; chain copies: 3; dsDNA, one strand shown
# Chain of HSF1 (Q00613 whole entry): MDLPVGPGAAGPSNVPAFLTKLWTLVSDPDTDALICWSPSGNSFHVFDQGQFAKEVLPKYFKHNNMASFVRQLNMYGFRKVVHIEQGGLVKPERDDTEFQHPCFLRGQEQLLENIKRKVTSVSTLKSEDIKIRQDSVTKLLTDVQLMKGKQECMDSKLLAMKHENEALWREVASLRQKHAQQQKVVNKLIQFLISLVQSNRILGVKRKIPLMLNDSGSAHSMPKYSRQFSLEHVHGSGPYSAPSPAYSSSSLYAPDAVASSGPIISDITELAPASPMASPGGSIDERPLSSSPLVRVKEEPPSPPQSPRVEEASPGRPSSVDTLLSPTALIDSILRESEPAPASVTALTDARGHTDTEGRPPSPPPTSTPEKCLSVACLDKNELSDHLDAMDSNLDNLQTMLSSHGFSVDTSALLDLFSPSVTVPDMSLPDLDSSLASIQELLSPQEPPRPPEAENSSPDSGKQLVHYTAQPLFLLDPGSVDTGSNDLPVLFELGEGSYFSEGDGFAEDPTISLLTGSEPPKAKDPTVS
# In short: as §1
# SPIC = biological target: T2, SPIC (Homo sapiens, UniProt Q8N5J4 1-248); details: protein: recombinant; tags: N-terminal GST; dsDNA, one strand shown
# T2 sequence: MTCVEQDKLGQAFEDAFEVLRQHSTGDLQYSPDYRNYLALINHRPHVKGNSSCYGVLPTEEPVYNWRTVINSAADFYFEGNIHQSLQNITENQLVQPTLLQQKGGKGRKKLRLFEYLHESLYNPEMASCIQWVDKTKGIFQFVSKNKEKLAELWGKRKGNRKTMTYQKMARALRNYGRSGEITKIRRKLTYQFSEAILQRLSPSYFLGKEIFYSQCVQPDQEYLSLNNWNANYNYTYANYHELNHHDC
# In short: as §1
# ELF4 = ELF4 (Homo sapiens, UniProt Q99607 1-663); details: protein: recombinant; tags: N-terminal GST; dsDNA, one strand shown
# Chain of ELF4 (Q99607 whole entry): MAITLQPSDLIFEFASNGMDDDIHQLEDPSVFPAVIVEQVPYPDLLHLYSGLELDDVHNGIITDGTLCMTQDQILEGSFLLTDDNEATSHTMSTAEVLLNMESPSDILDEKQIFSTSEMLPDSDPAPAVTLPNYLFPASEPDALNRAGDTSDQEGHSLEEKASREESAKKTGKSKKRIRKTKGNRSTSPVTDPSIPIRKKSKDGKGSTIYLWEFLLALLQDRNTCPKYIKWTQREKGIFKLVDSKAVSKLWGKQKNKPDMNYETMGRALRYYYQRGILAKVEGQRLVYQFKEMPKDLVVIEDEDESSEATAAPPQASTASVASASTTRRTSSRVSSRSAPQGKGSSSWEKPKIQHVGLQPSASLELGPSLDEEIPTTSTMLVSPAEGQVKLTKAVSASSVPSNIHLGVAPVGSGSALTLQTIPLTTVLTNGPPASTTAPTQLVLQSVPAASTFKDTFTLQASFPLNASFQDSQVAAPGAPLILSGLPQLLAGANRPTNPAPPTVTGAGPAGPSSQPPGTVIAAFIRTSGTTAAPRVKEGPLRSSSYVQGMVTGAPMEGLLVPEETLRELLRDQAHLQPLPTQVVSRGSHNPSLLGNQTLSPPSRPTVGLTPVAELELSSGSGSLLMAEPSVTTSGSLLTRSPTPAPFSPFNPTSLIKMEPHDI
# In short: as §1
# ELK4 = biological target: T3, ELK4 (Homo sapiens, UniProt P28324-2 1-405); details: protein: recombinant; tags: N-terminal GST; dsDNA, one strand shown
# T3 sequence: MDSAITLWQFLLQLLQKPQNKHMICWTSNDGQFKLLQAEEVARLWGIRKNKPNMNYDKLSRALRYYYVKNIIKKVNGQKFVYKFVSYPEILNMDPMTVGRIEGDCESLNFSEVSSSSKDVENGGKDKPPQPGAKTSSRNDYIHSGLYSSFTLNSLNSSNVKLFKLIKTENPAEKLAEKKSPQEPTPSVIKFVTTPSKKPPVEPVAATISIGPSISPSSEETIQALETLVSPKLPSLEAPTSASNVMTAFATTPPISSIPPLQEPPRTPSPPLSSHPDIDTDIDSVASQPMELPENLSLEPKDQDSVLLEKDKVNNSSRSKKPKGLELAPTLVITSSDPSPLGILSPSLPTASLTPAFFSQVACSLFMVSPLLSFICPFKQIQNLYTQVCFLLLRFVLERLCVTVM
# In short: as §1
# ETV2 = biological target: T4, ETV2 (Homo sapiens, UniProt O00321 1-342); details: protein: recombinant; tags: N-terminal GST; dsDNA, one strand shown
# T4 sequence: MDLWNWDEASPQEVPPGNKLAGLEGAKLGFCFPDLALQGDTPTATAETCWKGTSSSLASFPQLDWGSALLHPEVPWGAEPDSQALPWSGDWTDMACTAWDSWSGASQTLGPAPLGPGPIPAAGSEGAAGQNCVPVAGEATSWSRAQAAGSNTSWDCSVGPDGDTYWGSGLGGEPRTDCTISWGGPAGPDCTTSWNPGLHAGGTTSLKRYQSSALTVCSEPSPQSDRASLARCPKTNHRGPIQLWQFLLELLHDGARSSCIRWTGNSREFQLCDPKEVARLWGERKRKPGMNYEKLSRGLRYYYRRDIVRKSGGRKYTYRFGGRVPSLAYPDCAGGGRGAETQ
# In short: as §1
# ELF3 = biological target: T5, ELF3 (Homo sapiens, UniProt P78545 1-371); details: protein: recombinant; tags: N-terminal GST; dsDNA, one strand shown
# T5 sequence: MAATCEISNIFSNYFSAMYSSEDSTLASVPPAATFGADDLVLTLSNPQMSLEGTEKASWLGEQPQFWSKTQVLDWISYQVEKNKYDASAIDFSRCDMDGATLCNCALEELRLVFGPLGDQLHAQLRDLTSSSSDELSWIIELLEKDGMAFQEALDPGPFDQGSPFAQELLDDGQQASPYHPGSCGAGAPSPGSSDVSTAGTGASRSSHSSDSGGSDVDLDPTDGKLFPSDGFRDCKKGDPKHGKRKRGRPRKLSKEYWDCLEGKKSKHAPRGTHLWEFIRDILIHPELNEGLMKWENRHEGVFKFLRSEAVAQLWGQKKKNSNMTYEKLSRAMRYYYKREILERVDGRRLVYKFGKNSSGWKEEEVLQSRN
# In short: as §1
# CRX = CRX (Homo sapiens, UniProt O43186 1-299); details: protein: recombinant; tags: N-terminal GST; dsDNA, one strand shown
# Chain of CRX (O43186 whole entry): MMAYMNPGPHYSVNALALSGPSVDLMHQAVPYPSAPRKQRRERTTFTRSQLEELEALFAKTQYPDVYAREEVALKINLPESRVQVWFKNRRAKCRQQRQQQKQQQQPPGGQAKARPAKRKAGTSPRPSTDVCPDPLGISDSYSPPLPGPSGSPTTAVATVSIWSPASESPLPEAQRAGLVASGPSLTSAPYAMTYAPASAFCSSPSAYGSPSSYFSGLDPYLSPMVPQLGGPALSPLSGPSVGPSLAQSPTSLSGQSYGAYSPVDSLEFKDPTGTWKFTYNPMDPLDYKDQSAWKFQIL
# In short: as §1
# ETV1 = ETV1 (Homo sapiens, UniProt P50549 1-477); details: protein: recombinant; tags: N-terminal GST; dsDNA, one strand shown
# Chain of ETV1 (P50549 whole entry): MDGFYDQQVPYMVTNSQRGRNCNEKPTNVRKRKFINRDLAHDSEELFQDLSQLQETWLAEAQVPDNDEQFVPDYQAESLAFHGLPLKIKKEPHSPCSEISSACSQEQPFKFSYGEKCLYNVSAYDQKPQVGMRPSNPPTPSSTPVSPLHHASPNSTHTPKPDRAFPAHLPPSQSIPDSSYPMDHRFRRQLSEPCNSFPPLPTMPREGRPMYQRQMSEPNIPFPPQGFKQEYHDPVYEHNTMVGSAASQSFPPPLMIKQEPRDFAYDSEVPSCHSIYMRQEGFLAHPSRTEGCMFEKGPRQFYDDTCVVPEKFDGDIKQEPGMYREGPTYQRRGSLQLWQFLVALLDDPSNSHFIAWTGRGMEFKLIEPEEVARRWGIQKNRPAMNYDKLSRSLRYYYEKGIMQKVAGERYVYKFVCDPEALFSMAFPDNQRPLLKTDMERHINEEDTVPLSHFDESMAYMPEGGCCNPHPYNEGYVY
# In short: as §1
# ERF = biological target: T6, ERF (Homo sapiens, UniProt P50548 1-548); details: protein: recombinant; tags: N-terminal GST; dsDNA, one strand shown
# T6 sequence: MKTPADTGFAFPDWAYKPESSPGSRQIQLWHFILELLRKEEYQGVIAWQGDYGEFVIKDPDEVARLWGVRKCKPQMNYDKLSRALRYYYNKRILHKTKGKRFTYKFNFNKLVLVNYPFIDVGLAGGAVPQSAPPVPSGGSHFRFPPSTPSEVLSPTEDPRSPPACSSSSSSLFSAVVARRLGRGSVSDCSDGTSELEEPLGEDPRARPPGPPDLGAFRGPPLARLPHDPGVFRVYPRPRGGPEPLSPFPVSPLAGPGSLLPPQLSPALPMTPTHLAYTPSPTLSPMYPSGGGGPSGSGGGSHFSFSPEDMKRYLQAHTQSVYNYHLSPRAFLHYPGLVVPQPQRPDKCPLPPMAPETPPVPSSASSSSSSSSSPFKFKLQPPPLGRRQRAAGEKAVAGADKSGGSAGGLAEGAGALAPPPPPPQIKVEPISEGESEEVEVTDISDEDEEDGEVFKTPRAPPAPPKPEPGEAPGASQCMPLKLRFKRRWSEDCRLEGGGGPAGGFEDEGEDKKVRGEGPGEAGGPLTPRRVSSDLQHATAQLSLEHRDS
# In short: as §1
# ETV3L = biological target: T7, ETV3L (Homo sapiens, UniProt Q6ZN32 1-361); details: protein: recombinant; tags: N-terminal GST; dsDNA, one strand shown
# T7 sequence: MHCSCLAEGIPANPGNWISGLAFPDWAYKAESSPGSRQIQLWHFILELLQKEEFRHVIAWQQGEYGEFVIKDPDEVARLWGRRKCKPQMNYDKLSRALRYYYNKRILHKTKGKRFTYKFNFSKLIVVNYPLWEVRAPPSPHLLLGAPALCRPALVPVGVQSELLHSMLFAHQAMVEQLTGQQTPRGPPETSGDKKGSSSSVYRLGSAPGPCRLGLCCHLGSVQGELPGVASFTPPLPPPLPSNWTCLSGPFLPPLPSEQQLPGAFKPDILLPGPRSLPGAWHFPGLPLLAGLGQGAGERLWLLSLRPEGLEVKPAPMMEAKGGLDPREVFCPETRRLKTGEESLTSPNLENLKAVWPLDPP
# In short: as §1
# ETS2 = biological target: T8, ETS2 (Homo sapiens, UniProt P15036 1-469); details: protein: recombinant; tags: N-terminal GST; dsDNA, one strand shown
# T8 sequence: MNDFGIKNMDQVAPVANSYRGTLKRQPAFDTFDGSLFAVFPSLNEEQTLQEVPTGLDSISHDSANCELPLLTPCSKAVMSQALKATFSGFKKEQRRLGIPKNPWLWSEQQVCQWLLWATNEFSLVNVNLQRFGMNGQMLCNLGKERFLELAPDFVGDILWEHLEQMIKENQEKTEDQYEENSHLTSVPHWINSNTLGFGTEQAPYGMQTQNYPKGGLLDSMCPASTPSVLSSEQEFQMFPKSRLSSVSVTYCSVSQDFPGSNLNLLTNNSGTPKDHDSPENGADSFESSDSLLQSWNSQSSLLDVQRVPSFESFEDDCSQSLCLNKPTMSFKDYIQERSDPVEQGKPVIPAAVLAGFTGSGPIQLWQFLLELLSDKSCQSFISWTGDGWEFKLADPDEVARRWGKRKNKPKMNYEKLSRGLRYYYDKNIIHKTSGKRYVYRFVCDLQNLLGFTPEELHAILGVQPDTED
# In short: as §1
# SPDEF = biological target: T9, SPDEF (Homo sapiens, UniProt O95238 1-335); details: protein: recombinant; tags: N-terminal GST; dsDNA, one strand shown
# T9 sequence: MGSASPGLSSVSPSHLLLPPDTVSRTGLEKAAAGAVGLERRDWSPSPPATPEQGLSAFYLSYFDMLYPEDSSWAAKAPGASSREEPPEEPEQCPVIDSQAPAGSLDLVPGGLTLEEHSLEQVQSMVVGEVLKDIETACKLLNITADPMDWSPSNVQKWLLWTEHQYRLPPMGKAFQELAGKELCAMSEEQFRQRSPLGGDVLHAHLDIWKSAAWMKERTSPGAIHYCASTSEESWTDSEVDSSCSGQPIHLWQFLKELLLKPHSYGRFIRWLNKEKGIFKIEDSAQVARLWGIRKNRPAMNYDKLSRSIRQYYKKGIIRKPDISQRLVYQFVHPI
# In short: as §1
# ETV7 = biological target: T10, ETV7 (Homo sapiens, UniProt Q9Y603 1-341); details: protein: recombinant; tags: N-terminal GST; dsDNA, one strand shown
# T10 sequence: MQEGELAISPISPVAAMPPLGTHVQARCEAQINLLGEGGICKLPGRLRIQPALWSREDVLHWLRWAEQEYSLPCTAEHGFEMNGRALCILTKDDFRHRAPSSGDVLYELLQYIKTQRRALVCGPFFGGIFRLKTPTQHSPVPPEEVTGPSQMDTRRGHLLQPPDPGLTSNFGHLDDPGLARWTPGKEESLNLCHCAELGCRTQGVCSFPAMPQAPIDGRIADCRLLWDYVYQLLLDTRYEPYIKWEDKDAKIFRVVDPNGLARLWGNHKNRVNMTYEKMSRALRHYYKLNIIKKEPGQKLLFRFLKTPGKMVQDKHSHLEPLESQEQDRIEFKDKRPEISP
# In short: as §1
# ELF5 = biological target: T11, ELF5 (Homo sapiens, UniProt Q9UKW6-2 1-255); details: protein: recombinant; tags: N-terminal GST; dsDNA, one strand shown
# T11 sequence: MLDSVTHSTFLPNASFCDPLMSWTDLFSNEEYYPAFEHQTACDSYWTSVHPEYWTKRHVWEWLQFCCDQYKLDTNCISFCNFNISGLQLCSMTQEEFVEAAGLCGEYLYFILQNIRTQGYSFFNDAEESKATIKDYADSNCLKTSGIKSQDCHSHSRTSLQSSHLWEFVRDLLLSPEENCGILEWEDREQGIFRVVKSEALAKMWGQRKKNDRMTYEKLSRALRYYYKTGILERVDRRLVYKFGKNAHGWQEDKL
# In short: as §1
# ETV3 = biological target: T12, ETV3 (Homo sapiens, UniProt P41162-2 1-143); details: protein: recombinant; tags: N-terminal GST; dsDNA, one strand shown
# T12 sequence: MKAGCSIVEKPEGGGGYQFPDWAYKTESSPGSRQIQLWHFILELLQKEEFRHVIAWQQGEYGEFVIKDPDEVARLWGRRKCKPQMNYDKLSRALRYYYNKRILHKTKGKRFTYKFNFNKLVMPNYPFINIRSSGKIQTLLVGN
# In short: as §1
# ETV6 = ETV6 (Homo sapiens, UniProt P41212 1-452); details: protein: recombinant; tags: N-terminal GST; dsDNA, one strand shown
# Chain of ETV6 (P41212 whole entry): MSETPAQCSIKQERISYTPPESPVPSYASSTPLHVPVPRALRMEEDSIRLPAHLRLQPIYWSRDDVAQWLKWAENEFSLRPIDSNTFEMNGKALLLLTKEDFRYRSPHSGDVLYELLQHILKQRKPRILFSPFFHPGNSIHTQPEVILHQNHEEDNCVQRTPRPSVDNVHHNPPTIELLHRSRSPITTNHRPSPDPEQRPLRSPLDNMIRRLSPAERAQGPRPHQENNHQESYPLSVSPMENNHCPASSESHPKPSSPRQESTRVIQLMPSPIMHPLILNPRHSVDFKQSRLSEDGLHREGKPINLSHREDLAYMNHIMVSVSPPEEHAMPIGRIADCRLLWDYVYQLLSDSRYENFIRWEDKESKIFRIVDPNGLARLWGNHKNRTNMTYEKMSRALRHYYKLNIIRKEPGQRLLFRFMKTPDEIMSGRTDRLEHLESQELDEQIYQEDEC
# In short: as §1
sequence,measurement,setting,value
TAAACC,binding signal,FEV,"1.29 fold enrichment (6-mer frequency, TF over GST control)"
same,binding signal,ETV5,"1.23 fold enrichment (6-mer frequency, TF over GST control)"
same,binding signal,HSF1,"1.46 fold enrichment (6-mer frequency, TF over GST control)"
same,binding signal,SPIC,"1.13 fold enrichment (6-mer frequency, TF over GST control)"
same,binding signal,ELF4,"1.19 fold enrichment (6-mer frequency, TF over GST control)"
same,binding signal,ELK4,"1.32 fold enrichment (6-mer frequency, TF over GST control)"
same,binding signal,ETV2,"1.27 fold enrichment (6-mer frequency, TF over GST control)"
same,binding signal,ELF3,"1.35 fold enrichment (6-mer frequency, TF over GST control)"
same,binding signal,CRX,"2.11 fold enrichment (6-mer frequency, TF over GST control)"
same,binding signal,ETV1,"1.23 fold enrichment (6-mer frequency, TF over GST control)"
same,binding signal,ERF,"1.28 fold enrichment (6-mer frequency, TF over GST control)"
same,binding signal,ETV3L,"1.26 fold enrichment (6-mer frequency, TF over GST control)"
same,binding signal,ETS2,"1.22 fold enrichment (6-mer frequency, TF over GST control)"
same,binding signal,SPDEF,"1.28 fold enrichment (6-mer frequency, TF over GST control)"
same,binding signal,ETV7,"1.22 fold enrichment (6-mer frequency, TF over GST control)"
same,binding signal,ELF5,"1.21 fold enrichment (6-mer frequency, TF over GST control)"
same,binding signal,ETV3,"1.26 fold enrichment (6-mer frequency, TF over GST control)"
same,binding signal,ETV6,"1.29 fold enrichment (6-mer frequency, TF over GST control)"
